Source: PubChem BioAssay

Tests used:
[1] = system: Botulinum neurotoxin type F light chain protease (Clostridium botulinum); test: Botulinum neurotoxin type F light chain protease inhibition, multiplex microsphere flow cytometry, validation set (AID 588459); conditions: multiplex microsphere protease substrate cleavage assay, at 10 µM, active compounds read high
[2] = target: Botulinum neurotoxin type A (Clostridium botulinum) (UniProt P0DPI0); test: BoNT/A light chain protease inhibitors, biochemical, multiplex microsphere flow cytometry, validation set (AID 588460); conditions: at 10 µM, active compounds read high
Chain of Botulinum neurotoxin type A (Clostridium botulinum) (P0DPI0 whole entry, looked up): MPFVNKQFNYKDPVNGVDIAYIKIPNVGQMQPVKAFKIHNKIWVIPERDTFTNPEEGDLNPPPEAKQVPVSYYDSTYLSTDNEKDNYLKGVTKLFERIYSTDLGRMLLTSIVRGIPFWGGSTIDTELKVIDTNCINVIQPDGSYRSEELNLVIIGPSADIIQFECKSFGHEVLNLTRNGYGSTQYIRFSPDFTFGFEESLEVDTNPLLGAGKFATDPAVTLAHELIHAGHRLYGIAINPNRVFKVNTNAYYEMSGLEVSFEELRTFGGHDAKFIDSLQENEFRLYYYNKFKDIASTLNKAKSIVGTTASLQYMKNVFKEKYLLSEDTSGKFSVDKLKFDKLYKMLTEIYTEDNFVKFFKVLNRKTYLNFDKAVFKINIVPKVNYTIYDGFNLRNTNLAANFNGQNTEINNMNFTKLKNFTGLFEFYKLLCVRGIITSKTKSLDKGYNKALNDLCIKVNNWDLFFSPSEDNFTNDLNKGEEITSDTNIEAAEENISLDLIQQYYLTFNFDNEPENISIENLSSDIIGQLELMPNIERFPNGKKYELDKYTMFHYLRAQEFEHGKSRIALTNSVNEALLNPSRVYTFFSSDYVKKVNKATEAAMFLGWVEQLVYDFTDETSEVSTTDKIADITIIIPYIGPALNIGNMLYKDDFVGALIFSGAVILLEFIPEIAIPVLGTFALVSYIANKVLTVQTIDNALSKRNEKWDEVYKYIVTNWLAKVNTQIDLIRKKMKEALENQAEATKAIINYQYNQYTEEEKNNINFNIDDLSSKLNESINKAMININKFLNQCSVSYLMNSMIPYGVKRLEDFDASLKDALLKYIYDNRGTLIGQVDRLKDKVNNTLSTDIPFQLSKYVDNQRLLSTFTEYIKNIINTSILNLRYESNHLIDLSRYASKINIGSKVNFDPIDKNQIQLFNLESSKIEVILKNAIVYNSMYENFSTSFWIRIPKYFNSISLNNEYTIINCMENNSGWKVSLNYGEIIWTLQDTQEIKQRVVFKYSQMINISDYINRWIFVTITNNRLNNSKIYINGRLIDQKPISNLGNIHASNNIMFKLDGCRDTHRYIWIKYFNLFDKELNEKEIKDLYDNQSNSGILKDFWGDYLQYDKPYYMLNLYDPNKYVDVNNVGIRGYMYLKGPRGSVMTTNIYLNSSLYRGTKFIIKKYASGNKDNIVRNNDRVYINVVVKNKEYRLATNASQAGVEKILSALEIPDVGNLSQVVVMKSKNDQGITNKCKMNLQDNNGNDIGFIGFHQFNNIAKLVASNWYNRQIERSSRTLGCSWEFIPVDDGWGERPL

[3] = target: Lethal factor (Bacillus anthracis) (UniProt P15917); test: Lethal factor protease inhibitors, Bacillus anthracis, multiplex microsphere cleavage assay, validation set (AID 588461); conditions: flow cytometry, at 10 µM, active compounds read high
Chain of Lethal factor (Bacillus anthracis) (P15917 whole entry, looked up): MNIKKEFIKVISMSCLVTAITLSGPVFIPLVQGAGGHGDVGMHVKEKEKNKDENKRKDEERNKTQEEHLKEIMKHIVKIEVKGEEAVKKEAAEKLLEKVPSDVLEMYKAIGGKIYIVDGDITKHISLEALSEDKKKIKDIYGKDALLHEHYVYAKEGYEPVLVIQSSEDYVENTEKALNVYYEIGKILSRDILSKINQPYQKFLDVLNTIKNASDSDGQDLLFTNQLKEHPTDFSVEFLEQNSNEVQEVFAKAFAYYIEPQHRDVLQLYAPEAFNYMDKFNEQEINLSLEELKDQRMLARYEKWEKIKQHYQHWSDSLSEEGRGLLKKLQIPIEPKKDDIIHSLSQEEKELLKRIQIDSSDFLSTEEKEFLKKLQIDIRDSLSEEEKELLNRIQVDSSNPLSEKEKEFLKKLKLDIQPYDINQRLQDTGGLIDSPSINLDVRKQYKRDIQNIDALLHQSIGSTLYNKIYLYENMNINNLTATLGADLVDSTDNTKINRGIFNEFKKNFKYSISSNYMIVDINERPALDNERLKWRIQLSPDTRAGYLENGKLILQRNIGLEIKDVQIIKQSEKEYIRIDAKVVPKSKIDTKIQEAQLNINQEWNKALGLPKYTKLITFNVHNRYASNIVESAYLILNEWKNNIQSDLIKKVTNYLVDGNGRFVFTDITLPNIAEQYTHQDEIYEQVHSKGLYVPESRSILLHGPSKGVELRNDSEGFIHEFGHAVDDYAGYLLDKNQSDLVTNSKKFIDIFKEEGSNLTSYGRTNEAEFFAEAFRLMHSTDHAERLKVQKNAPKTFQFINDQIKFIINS

Measured: inhibition

CCc1cccc2c3c([nH]c12)C(CC)(CC(=O)O)OCC3 (stereo not given)
inactive: [1] -3.9% | [2] -0.3% | [3] -0.8%

Cc1cccc(C)c1NC(=O)C1CCCCN1C (stereo not given)
inactive: [1] -3.1% | [2] -0.1% | [3] -7.9%

CC[C@]1(O)C[C@@H]2CN(CCc3c([nH]c4ccccc34)[C@@](C(=O)OC)(c3cc4c(cc3OC)N(C)[C@H]3[C@@](O)(C(=O)OC)[C@H](OC(C)=O)[C@]5(CC)C=CCN6CC[C@]43[C@@H]65)C2)C1
inactive: [1] 16.1% | [2] 3.4% | [3] -0.3%

Cn1c(=S)n(C)c2ccccc21
inactive: [1] 4% | [2] 0.1% | [3] 2.8%

COc1ccc(CNC(=O)c2cc3c(=O)n4ccccc4nc3n(Cc3cccnc3)c2=N)cc1
inactive: [1] -1.2% | [2] 0.4% | [3] -1.9%

COc1ccc(C2C(C(=O)c3ccco3)=C(O)C(=O)N2CC2CCCO2)cc1 (stereo not given)
inactive: [1] 1.3% | [2] 0.2% | [3] -4.2%

COc1c(C=O)c(CCN(C)C(=O)c2ccc(F)cc2)cc2c1OCO2
inactive: [1] 3% | [2] -1.5% | [3] -4.4%

NC12CC3CC(C1)CC(O)(C3)C2
inactive: [1] 4.4% | [2] -0.4% | [3] -0.7%

O=C(NCCO)c1ccc(Cl)c(Cl)c1
inactive: [1] -0.2% | [2] -0.6% | [3] -2.2%

O=C(O)c1ccc(C(=O)C(=O)c2ccccc2)cc1
inactive: [1] 1.6% | [2] 1.8% | [3] -6.8%
